NR1D1 modulator – modulates human Rev-erb alpha binding to DNA; P20393; Rev-erbα–FITC-DNA binding, fluorescence polarization, 90 min; activity, % at 10 µM; 370,000 compounds, 0.79% hits;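 active means activity above about 14%, limit read from the data; passing the limit was not always enough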;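 further: 0% = DMSO wells with 35 nM protein and 100% = DMSO wells with 750 nM protein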
Target sequence (P20393 whole entry, looked up): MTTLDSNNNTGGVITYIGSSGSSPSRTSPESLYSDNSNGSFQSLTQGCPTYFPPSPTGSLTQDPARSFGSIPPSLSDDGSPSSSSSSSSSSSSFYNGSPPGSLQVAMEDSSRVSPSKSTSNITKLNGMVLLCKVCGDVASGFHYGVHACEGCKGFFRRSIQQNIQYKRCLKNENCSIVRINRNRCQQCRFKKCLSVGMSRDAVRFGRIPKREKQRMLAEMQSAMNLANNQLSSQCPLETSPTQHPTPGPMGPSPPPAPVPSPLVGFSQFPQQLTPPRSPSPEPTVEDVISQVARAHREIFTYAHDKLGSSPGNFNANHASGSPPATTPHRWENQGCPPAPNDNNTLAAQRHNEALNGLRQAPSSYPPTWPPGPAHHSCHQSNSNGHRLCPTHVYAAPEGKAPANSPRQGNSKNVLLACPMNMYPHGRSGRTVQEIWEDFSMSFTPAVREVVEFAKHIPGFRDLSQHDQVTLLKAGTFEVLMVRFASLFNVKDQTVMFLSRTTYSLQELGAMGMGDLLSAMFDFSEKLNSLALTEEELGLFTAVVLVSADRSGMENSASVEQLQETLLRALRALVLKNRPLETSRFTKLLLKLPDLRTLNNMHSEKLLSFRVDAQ
PKA-R2B activ – activators of human PKA-R2B complex. activation, % at 11.4 µM. AID 504700. PKA-R2B holoenzyme dissociation, Cy5-IP20 fluorescence polarization; R2B truncated from residue 108, S112A mutant; 0% DMSO only, 100% 113 µM cGMP. 340,000 compounds, 0.079% hits;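 active means activation above a cutoff set at the mean over all compounds plus 3 SD, cut at about 18% in these data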;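 further: higher means more holoenzyme dissociation and a rise in polarization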
PG9 binder – small molecules binding HIV-1 gp120 antibody PG9; TR-FRET gp120-PG9 antibody binding; inhibition, % at 6.7 µM; 360,000 compounds, 0.43% hits; AID 624416; in the data active means inhibition above about 8.5%
PKA-R1A activ – PKA-R1A complex activation. P00514+P68181. PKA-R1A dissociation, Cy5-IP20 fluorescence polarization; scaled: DMSO 0%, 113 µM cGMP 100%. activation, % at 11.4 µM. 340,000 compounds, 0.083% hits;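 active means percent activation above the mean of all tested compounds plus 3 SD, cut at about 19% in these data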;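 further: higher means more PKAc released from R1A so a rise in polarization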
PG9 binder conf – confirmation of small molecules binding HIV-1 gp120 antibody PG9; shares compounds with PG9 binder; TR-FRET PG9 antibody binding, biochemical; inhibition, % at 6.7 µM; 1,500 compounds, 90% hits; AID 651571; in the data active means inhibition above about 9%
PGV04 Ab binding – binds control antibody PGV04 in PG9 binder counter-screen. TR-FRET PGV04 antibody-gp120 binding, biochemical. 1,500 compounds, 95% hits. shares compounds with PG9 binder. AID 651604. inhibition, % at 6.7 µM; in the data active means inhibition above about 9.5%
PG9 binder DR – small molecules binding HIV-1 gp120 antibody PG9. shares compounds with PG9 binder. TR-FRET PG9 antibody-gp120 binding inhibition. IC50, µM. 95 tested, under 10 active. AID 651848; in the data active means IC50 below about 10 µM
PGV04 DR counter – binds control antibody PGV04 in PG9 counter-screen; 95 compounds, 20% hits; IC50, µM; shares compounds with PG9 binder; TR-FRET binding to control antibody PGV04
PG126 DR counter – counter-screen for PG9 binders: binding to control antibody PG126. TR-FRET binding to antibody PG126, counterscreen. 95 compounds, 20% hits. IC50, µM. AID 651939. shares compounds with PG9 binder
Numbers without * were called inactive; i = inactive; . = no result shown. Most compounds without a hit are left out; they make up all but 1.2% or so of the library. Unless noted, no stated cut-off is given here; in the data, active means IC50 below about 9 µM; inactive means the rest.

SMILES | NR1D1 modulator | PKA-R2B activ | PG9 binder | PKA-R1A activ | PG9 binder conf | PGV04 Ab binding | others
Cc1sc2nc(SCC(=O)Nc3ccccc3F)[nH]c(=O)c2c1C | 11 | 4 | 8.7* | 6 | 21* | 34*
C[C@H]1OC(n2cc(F)c(=O)[nH]c2=O)[C@H](O)[C@@H]1O (stereo not given in full) | -3 | . | . | . | . | .
COC(=O)CSc1nnc(-c2ccccc2OC)o1 | -3 | -8 | -1 | -4 | . | .
CSCCC(Nc1ncnc2ccc(Br)cc12)C(=O)O (stereo not given) | 2 | 7 | 13* | 5 | 20* | 20*
CC1(C)Cc2c(c(N3CCOCC3)nc3snc(NC(=O)c4ccccc4)c23)CO1 | 2 | -9 | -1 | -4 | . | .
CCOC(=O)C1=NOC(C(=O)Nc2nccs2)(C(=O)C2CC2)C1 (stereo not given) | 3 | . | . | . | . | .
COc1ccc2[nH]c(=O)cc(C(=O)O)c2c1 | -3 | 5 | -1 | 1 | . | .
CCc1ccccc1NC(=O)[C@@H]1CCCN1S(=O)(=O)c1cccc2cccnc12 | 6 | . | . | . | . | .
Cc1c(Br)c(O)c(Br)c2sc(=O)oc12 | -3 | 3 | 18* | -4 | 11* | 21*
CC1CCCN(C(=O)CSc2nc3ncccc3[nH]2)C1 (stereo not given) | 2 | -3 | -1 | -6 | . | .
O=C(CSc1nnc(-c2cnccn2)n1-c1ccccc1)c1ccc(F)cc1 | 4 | . | . | . | . | .
CCOC(=O)C(C(C)=O)c1c(Br)c(O)c(O)c2c(C(=O)c3ccc(C)cc3)coc12 (stereo not given) | 0 | -3 | 9.4* | 3 | 18* | 19*
Cc1c(Cl)cnc(NC(=O)COC(=O)c2ccc3c(c2)OCO3)c1Cl | -1 | -7 | 28* | 7 | 16* | 30*
CCC(=O)Nc1ccc2c(c1)C(=O)N(C)[C@@H]1CC[C@@H](CC(=O)OC)O[C@H]1CO2 | -5 | . | . | . | . | .
O=C(O)C[C@H](O)C(=O)O | -5 | . | . | . | . | .
Cn1c(SCC(=O)NCc2ccc(F)cc2)ncc(C(=O)Nc2ccccc2)c1=O | 13 | 11 | 9 | 3 | . | .
Cc1nc2ccccc2nc1SCC(=O)N1CCC(C)CC1 | 3 | 3 | 38* | 3 | 34* | 42*
COC(=O)c1cc(-c2cccc(OC)c2)c2c(=O)[nH]c(=O)n(C)c2n1 | 8 | -16 | 8.8* | -17 | 18* | 24*
Cc1ccc(NC(=O)CSc2nnc(-c3ccncc3)n2C)cc1C | 4 | 14 | 17* | 3 | 15* | 40*
C=CCn1c(SCC(=O)c2ccc(F)cc2)nnc1-c1ccc(F)cc1 | -5 | . | . | . | . | .
Cc1cc(C=O)c(C)n1-c1ccc(Oc2ccc([N+](=O)[O-])cn2)cc1 | 5 | -12 | 8.6* | -9 | 10* | 15*
C[C@@H]1O[C@@H](OC[C@H]2OC(Oc3c(-c4ccc(O)c(O)c4)oc4cc(O)cc(O)c4c3=O)[C@H](O)[C@@H](O)[C@@H]2O)[C@H](O)[C@H](O)[C@H]1O (stereo not given in full) | -1 | . | . | . | . | .
CC(C)[C@H](NC(=O)Cc1ccccc1)C(=O)OCc1cc(=O)n2c(n1)sc1ccccc12 | -9 | -10 | 9.6* | 6 | 17* | 21*
CCOc1cc2[nH]c(=S)n(Cc3ccc(C(=O)NCCCOC)cc3)c(=O)c2cc1OCC | 13 | 0 | 23* | -1 | 8 | 13*
CCN(CC)C(=O)CNc1nnnn1-c1ccccc1 | -3 | . | . | . | . | .
SMILES | NR1D1 modulator | PKA-R2B activ | PG9 binder | PKA-R1A activ | PG9 binder conf | PGV04 Ab binding | others
Cc1cccc2cc(COC(=O)c3ccccc3)c(=O)[nH]c12 | 18 | 8 | 23* | -13 | 22* | 38*
CCOC(=O)c1c(N)sc(=S)c2c1CCC2 | -6 | 0 | 9.5* | 1 | 6 | 10*
COc1cccc(NC(=O)C2CCCN2C(=O)Nc2ccc(Cl)cc2)c1 (stereo not given) | -5 | . | . | . | . | .
Cc1nc2ccc(F)cc2cc1C(=O)Nc1ccc(Cl)c(Cl)c1 | 12 | 0 | 22* | 1 | 24* | 32*
COc1ccc(C)cc1NC(=O)COC(=O)c1ccc2c(c1)OCO2 | 8 | 5 | 24* | -6 | 24* | 28*
Cc1cc(C#N)cc(C)c1Oc1nc(Nc2ccc(C#N)cc2)nc(N)c1Br | 2 | . | . | . | . | .
CCS(=O)(=O)Nc1ccc(-c2ccc(NS(=O)(=O)CC)c(OC)c2)cc1OC | -1 | -1 | 17* | -5 | 14* | 16*
CSc1ccccc1-c1n[nH]c(=S)o1 | -3 | -10 | 35* | -2 | 40* | 52*
CCCOc1ccc(/C(O)=C2\C(=O)C(=O)N(c3ccccn3)C2c2ccccc2F)cc1C (stereo not given) | -4 | 0 | 21* | -2 | 17* | 24*
O=C1/C(=C\c2cccc([N+](=O)[O-])c2O)SC(=S)N1Cc1ccccc1 | -16 | 8 | 0 | 4 | . | .
CCC(=O)c1ccc(OCC(=O)c2ccc3c(c2)NC(=O)CO3)cc1 | 15 | -4 | 16* | 1 | 38* | 38* | PG9 binder DR=>67;PGV04 DR counter=i;PG126 DR counter=i
O=C(O)c1ccc(/C=C2/SC(=S)N(Cc3ccccc3)C2=O)cc1 | -2 | 9 | 1 | -12 | . | .
Cc1ccc(S(=O)(=O)c2c(N)n(CCN3CCOCC3)c3nc4ccccc4nc23)cc1C | 20 | -8 | 26* | -5 | 17* | 29*
O=C(C1=C(O)C(=O)N(CCN2CCOCC2)C1c1cccc(Br)c1)c1cc2ccccc2o1 (stereo not given) | -2 | 2 | 23* | -11 | 34* | 43*
COc1ccc(CCNS(=O)(=O)c2c(C)n[nH]c2C)cc1 | -3 | . | . | . | . | .
Nc1ccn([C@@H]2O[C@H](C(=O)Nc3ccc(Oc4ccccc4)nc3)[C@@H](O)[C@H]2O)c(=O)n1 | 2 | . | 1 | . | . | .
NS(=O)(=O)c1ccc(NC(=O)c2ccc(-c3ccccc3)cc2)cc1 | 3 | . | 9.3* | . | 13* | 25*
Cc1ccc2nc(-c3ccc(NC(=O)CSc4nccc(=O)[nH]4)cc3)sc2c1 | 10 | -20 | 12* | -14 | 11* | 36*
O=c1oc(-c2ccccc2)c(-c2ccccc2)c2ccccc12 | -5 | -5 | 1 | -8 | . | .
CNCC[C@@H](Oc1ccccc1)c1ccccc1 | -7 | . | . | . | . | .
O=C(NC1CCCCN(Cc2cccc(F)c2)C1=O)c1ccc2ccccc2c1 (stereo not given) | 4 | . | . | . | . | .
